# Source: PubChem BioAssay (NCI)
# Several values for one entry are separate records, joined by “and”; a condition that tells them apart may be missing. Equal entries are not always repeated. About 79,000 compounds went through this panel and 15% of them were active in at least one assay; those are over-represented in the sample as a whole. A structure can be active in one record and inactive in another. Activity calls are given as the source filed them. Rule as the data show it: active = growth inhibition above about 70%; inactive = the rest.
# Columns and labels:
# [1] = NCI Yeast Anticancer Drug Screen. Data for the rad50EPP+ strain (AID 151);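 also: 0% = growth of vehicle-treated control cultures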; conditions: S. cerevisiae rad50 mutant strain, stronger effect = higher value
# Procedure, shortened: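 Genetically defined yeast (rad50EPP+, DNA damage repair alteration) is grown with compound, and inhibition of growth is expressed relative to vehicle-treated controls.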
# [2] = NCI Yeast Anticancer Drug Screen. Data for the rad50 strain (AID 155);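 also: 0% = growth of vehicle-only cultures of the same strain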; conditions: S. cerevisiae rad50 strain growth inhibition, stronger effect = higher value
# Procedure, shortened: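 Inhibition values express reduced yeast growth in compound-treated cultures relative to vehicle-treated controls.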
# [3] = NCI Yeast Anticancer Drug Screen. Data for the mec2-1 strain (AID 157); conditions: S. cerevisiae mec2-1 strain, stronger effect = higher value
# Procedure, shortened: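 Each compound was tested on mec2-1 yeast, a strain altered in DNA damage repair or cell cycle control. Growth inhibition is reported relative to vehicle.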
# [4] = NCI Yeast Anticancer Drug Screen. Data for the sgs1 mgt1 strain (AID 161);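 also: 0% = growth of cultures given vehicle only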; conditions: S. cerevisiae sgs1 mgt1 strain, stronger effect = higher value
# Procedure, shortened: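 Genetically altered yeast, compound exposure, growth inhibition relative to vehicle.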
# [5] = NCI Yeast Anticancer Drug Screen. Data for the CLN2oe strain (AID 163);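 also: 0% = growth of vehicle-only control cultures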; conditions: S. cerevisiae CLN2oe strain, stronger effect = higher value
# Procedure, shortened: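 First, the altered yeast strain was treated with each compound; second, its growth was measured; finally, inhibition was derived by comparison with vehicle controls.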
# [6] = NCI Yeast Anticancer Drug Screen. Data for the cln2 rad14 strain (AID 165);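 also: 0% = growth equal to vehicle treated cultures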; conditions: S. cerevisiae cln2 rad14 strain, stronger effect = higher value
# Procedure, shortened: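 Test compounds were added to cln2 rad14 yeast cultures; inhibition of growth was then determined by comparison with vehicle treatment.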
# [7] = NCI Yeast Anticancer Drug Screen. Data for the bub3 strain (AID 167); conditions: S. cerevisiae bub3 mutant strain, stronger effect = higher value
# Procedure, shortened: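 Steps: expose the mutant yeast strain to compound; grow alongside vehicle-treated cultures; measure growth; express inhibition against the vehicle cultures.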
# [8] = NCI Yeast Anticancer Drug Screen. Data for the wt2 strain (AID 169);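 also: 0% = growth of vehicle-treated yeast cultures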; conditions: S. cerevisiae wt2 strain growth inhibition, stronger effect = higher value
# Procedure, shortened: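 The panel's yeast strains carry defined changes in DNA repair or cell cycle genes. Each strain is grown with compound, and growth loss is scored relative to vehicle.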
# [9] = NCI Yeast Anticancer Drug Screen. Data for the mlh1 strain (AID 171);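 also: 0% = growth of vehicle-treated control cultures of the same strain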; conditions: S. cerevisiae mlh1 strain growth inhibition, stronger effect = higher value
# Procedure, shortened: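 Inhibition values reflect reduced yeast growth in the presence of compound, referenced to vehicle controls, using a strain chosen for its alteration in DNA repair or cell cycle control.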
# [10] = NCI Yeast Anticancer Drug Screen. Data for the mlh1 rad18 strain (AID 175); conditions: S. cerevisiae mlh1 rad18 strain growth inhibition, stronger effect = higher value
# Procedure, shortened: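 Inhibition values reflect reduced growth of mutant yeast versus vehicle-treated controls following compound exposure; the mutations affect DNA damage repair.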
# [11] = NCI Yeast Anticancer Drug Screen. Data for the rad18 strain (AID 177); conditions: S. cerevisiae rad18 mutant growth inhibition, stronger effect = higher value
# Procedure, shortened: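 Steps: expose repair-mutant yeast to compound; measure growth; express as inhibition relative to vehicle control.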
# [12] = NCI Yeast Anticancer Drug Screen. Data for the rad14 strain (AID 159);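 also: 0% = growth of vehicle-treated control cultures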; conditions: S. cerevisiae rad14 strain growth inhibition, stronger effect = higher value
# Procedure, shortened: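 A mutant yeast strain defective in DNA damage repair is treated with compound; inhibition of its growth is scored against untreated, vehicle-exposed cultures.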
# [13] = NCI Yeast Anticancer Drug Screen. Data for the sgs1 strain (AID 173);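 also: 0% = growth of vehicle-only control cultures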; conditions: S. cerevisiae sgs1 mutant, stronger effect = higher value
# Procedure, shortened: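 Vehicle-treated cultures served as reference for growth inhibition of a yeast strain altered in DNA damage repair or cell cycle control after compound exposure.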
# [14] = at 5.0 µM (retest, dose inferred, filed as 0.5)
# [15] = at 50.0 µM (retest, dose inferred, filed as 5.0)
structure (smiles),measurement,setting,value
O=c1c(Br)cc2c(-c3ccccc3)c3cc(Br)c(O)c(Br)c3oc-2c1Br,growth inhibition,[1]; at 1.2 µM,1% (inactive)
same,growth inhibition,[1]; at 3.7 µM,23% (inactive)
same,growth inhibition,[1]; at 11.0 µM,38% (inactive)
same,growth inhibition,[1]; at 33.0 µM,57% (inactive)
same,growth inhibition,[1]; at 100.0 µM,39% (inactive)
same,growth inhibition,[2]; at 1.2 µM,-54% (inactive)
same,growth inhibition,[2]; at 3.7 µM,24% (inactive)
same,growth inhibition,[2]; [14],22% (inactive)
same,growth inhibition,[2]; at 11.0 µM,89% (active)
same,growth inhibition,[2]; at 33.0 µM,87% (active)
same,growth inhibition,[2]; [15],13% (inactive)
same,growth inhibition,[2]; at 50.0 µM,80.8% (active)
same,growth inhibition,[2]; at 100.0 µM,80% (active)
same,growth inhibition,[3]; at 1.2 µM,1% (inactive)
same,growth inhibition,[3]; at 3.7 µM,4% (inactive)
same,growth inhibition,[3]; [14],54% (inactive)
same,growth inhibition,[3]; at 11.0 µM,-1% (inactive)
same,growth inhibition,[3]; at 33.0 µM,-3% (inactive)
same,growth inhibition,[3]; [15],28% (inactive)
same,growth inhibition,[3]; at 50.0 µM,78.4% (active)
same,growth inhibition,[3]; at 100.0 µM,-1% (inactive)
same,growth inhibition,[4]; [14],16% (inactive)
same,growth inhibition,[4]; [15],7% (inactive)
same,growth inhibition,[4]; at 50.0 µM,61.3% (inactive)
same,growth inhibition,[5]; at 1.2 µM,3% (inactive)
same,growth inhibition,[5]; at 3.7 µM,5% (inactive)
same,growth inhibition,[5]; at 11.0 µM,9% (inactive)
same,growth inhibition,[5]; at 33.0 µM,23% (inactive)
same,growth inhibition,[5]; at 100.0 µM,15% (inactive)
same,growth inhibition,[6]; [14],28% (inactive)
same,growth inhibition,[6]; [15],12% (inactive)
same,growth inhibition,[6]; at 50.0 µM,55% (inactive)
same,growth inhibition,[7]; at 1.2 µM,-4% (inactive)
same,growth inhibition,[7]; at 3.7 µM,4% (inactive)
same,growth inhibition,[7]; [14],6% (inactive)
same,growth inhibition,[7]; at 11.0 µM,76% (active)
same,growth inhibition,[7]; at 33.0 µM,92% (active)
same,growth inhibition,[7]; [15],-6% (inactive)
same,growth inhibition,[7]; at 50.0 µM,54.2% (inactive)
same,growth inhibition,[7]; at 100.0 µM,79% (active)
same,growth inhibition,[8]; at 1.2 µM,10% (inactive)
same,growth inhibition,[8]; at 3.7 µM,17% (inactive)
same,growth inhibition,[8]; at 11.0 µM,21% (inactive)
same,growth inhibition,[8]; at 33.0 µM,18% (inactive)
same,growth inhibition,[8]; at 100.0 µM,6% (inactive)
same,growth inhibition,[9]; at 1.2 µM,0% (inactive)
same,growth inhibition,[9]; at 3.7 µM,-29% (inactive)
same,growth inhibition,[9]; at 11.0 µM,12% (inactive)
same,growth inhibition,[9]; at 33.0 µM,18% (inactive)
same,growth inhibition,[9]; at 100.0 µM,25% (inactive)
same,growth inhibition,[10]; [14],67% (inactive)
same,growth inhibition,[10]; [15],58% (inactive)
same,growth inhibition,[10]; at 50.0 µM,83.4% (active)
same,growth inhibition,[11]; at 1.2 µM,-8% (inactive)
same,growth inhibition,[11]; at 3.7 µM,9% (inactive)
same,growth inhibition,[11]; at 11.0 µM,1% (inactive)
same,growth inhibition,[11]; at 33.0 µM,-2% (inactive)
same,growth inhibition,[11]; at 100.0 µM,-10% (inactive)
CCCCCCCCCCCC[N+](C)(C)Cc1ccccc1 (tested in a mixture with another compound),growth inhibition,[2]; [14],79% (active) and 69% (inactive) and 58% (inactive)
same,growth inhibition,[2]; [15],99% (active)
same,growth inhibition,[2]; at 50.0 µM,98% (active) and 99.6% (active) and 97.7% (active)
same,growth inhibition,[3]; [14],79% (active) and 55% (inactive) and 44% (inactive)
same,growth inhibition,[3]; [15],100% (active)
same,growth inhibition,[3]; at 50.0 µM,99.7% (active) and 99.8% (active) and 86.8% (active)
same,growth inhibition,[4]; [14],93% (active) and 95% (active) and 89% (active)
same,growth inhibition,[4]; [15],100% (active) and 99% (active)
same,growth inhibition,[4]; at 50.0 µM,99.7% (active) and 99.8% (active) and 99.5% (active)
same,growth inhibition,[6]; [14],66% (inactive) and 58% (inactive) and 61% (inactive)
same,growth inhibition,[6]; [15],99% (active)
same,growth inhibition,[6]; at 50.0 µM,98.5% (active) and 97.3% (active) and 96% (active)
same,growth inhibition,[7]; [14],93% (active) and 76% (active)
same,growth inhibition,[7]; [15],100% (active) and 99% (active)
same,growth inhibition,[7]; at 50.0 µM,99.8% (active) and 99.3% (active) and 98.3% (active)
same,growth inhibition,[10]; [14],94% (active) and 74% (active) and 78% (active)
same,growth inhibition,[10]; [15],100% (active)
same,growth inhibition,[10]; at 50.0 µM,99.5% (active) and 98.9% (active)
O=Cc1ccccc1B(O)O,growth inhibition,[1]; at 1.2 µM,43% (inactive)
same,growth inhibition,[1]; at 3.7 µM,79% (active)
same,growth inhibition,[1]; at 11.0 µM,94% (active)
same,growth inhibition,[1]; at 33.0 µM,97% (active)
same,growth inhibition,[1]; at 100.0 µM,99% (active)
same,growth inhibition,[2]; at 1.2 µM,31% (inactive)
same,growth inhibition,[2]; at 3.7 µM,79% (active)
same,growth inhibition,[2]; [14],48% (inactive)
same,growth inhibition,[2]; at 11.0 µM,96% (active)
same,growth inhibition,[2]; at 33.0 µM,99% (active)
same,growth inhibition,[2]; [15],95% (active)
same,growth inhibition,[2]; at 50.0 µM,98.8% (active)
same,growth inhibition,[2]; at 100.0 µM,99% (active)
same,growth inhibition,[3]; at 1.2 µM,2% (inactive)
same,growth inhibition,[3]; at 3.7 µM,25% (inactive)
same,growth inhibition,[3]; [14],-25% (inactive)
same,growth inhibition,[3]; at 11.0 µM,97% (active)
same,growth inhibition,[3]; at 33.0 µM,99% (active)
same,growth inhibition,[3]; [15],96% (active)
same,growth inhibition,[3]; at 50.0 µM,99.6% (active)
same,growth inhibition,[3]; at 100.0 µM,100% (active)
same,growth inhibition,[12]; at 1.2 µM,3% (inactive)
same,growth inhibition,[12]; at 3.7 µM,13% (inactive)
same,growth inhibition,[12]; at 11.0 µM,90% (active)
same,growth inhibition,[12]; at 33.0 µM,99% (active)
same,growth inhibition,[12]; at 100.0 µM,99% (active)
same,growth inhibition,[4]; [14],-25% (inactive)
same,growth inhibition,[4]; [15],95% (active)
same,growth inhibition,[4]; at 50.0 µM,98.9% (active)
same,growth inhibition,[5]; at 1.2 µM,-4% (inactive)
same,growth inhibition,[5]; at 3.7 µM,11% (inactive)
same,growth inhibition,[5]; at 11.0 µM,84% (active)
same,growth inhibition,[5]; at 33.0 µM,98% (active)
same,growth inhibition,[5]; at 100.0 µM,99% (active)
same,growth inhibition,[6]; [14],-52% (inactive)
same,growth inhibition,[6]; [15],94% (active)
same,growth inhibition,[6]; at 50.0 µM,96.5% (active)
same,growth inhibition,[7]; at 1.2 µM,-14% (inactive)
same,growth inhibition,[7]; at 3.7 µM,-8% (inactive)
same,growth inhibition,[7]; [14],-83% (inactive)
same,growth inhibition,[7]; at 11.0 µM,81% (active)
same,growth inhibition,[7]; at 33.0 µM,98% (active)
same,growth inhibition,[7]; [15],95% (active)
same,growth inhibition,[7]; at 50.0 µM,99% (active)
same,growth inhibition,[7]; at 100.0 µM,99% (active)
same,growth inhibition,[8]; at 1.2 µM,0% (inactive)
same,growth inhibition,[8]; at 3.7 µM,1% (inactive)
same,growth inhibition,[8]; at 11.0 µM,77% (active)
same,growth inhibition,[8]; at 33.0 µM,100% (active)
same,growth inhibition,[8]; at 100.0 µM,99% (active)
same,growth inhibition,[9]; at 1.2 µM,8% (inactive)
same,growth inhibition,[9]; at 3.7 µM,14% (inactive)
same,growth inhibition,[9]; at 11.0 µM,86% (active)
same,growth inhibition,[9]; at 33.0 µM,99% (active)
same,growth inhibition,[9]; at 100.0 µM,99% (active)
same,growth inhibition,[13]; at 1.2 µM,18% (inactive)
same,growth inhibition,[13]; at 3.7 µM,66% (inactive)
same,growth inhibition,[13]; at 11.0 µM,96% (active)
same,growth inhibition,[13]; at 33.0 µM,99% (active)
same,growth inhibition,[13]; at 100.0 µM,99% (active)
same,growth inhibition,[10]; [14],-48% (inactive)
same,growth inhibition,[10]; [15],94% (active)
same,growth inhibition,[10]; at 50.0 µM,99.5% (active)
same,growth inhibition,[11]; at 1.2 µM,1% (inactive)
same,growth inhibition,[11]; at 3.7 µM,34% (inactive)
same,growth inhibition,[11]; at 11.0 µM,94% (active)
same,growth inhibition,[11]; at 33.0 µM,98% (active)
same,growth inhibition,[11]; at 100.0 µM,99% (active)
